High-throughput results deposited in PubChem BioAssay by National Center for Advancing Translational Sciences (NCATS).
Cruzain inh Det: cruzain (T. cruzi) inhibition with detergent | Potency, µM, for the others: max response, negative = inhibition, actives largely listed as inhibitors | actives 0.43% (n = 200,000) | P25779 | purified cruzain, Z-FR-AMC fluorescence, 0.01% Triton;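 note: plate controls were neutral wells for no effect and buffer without enzyme for full effect; nearly all actives have a fitted effect of over 40% in size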
Target sequence (P25779 123-467 limits assumed): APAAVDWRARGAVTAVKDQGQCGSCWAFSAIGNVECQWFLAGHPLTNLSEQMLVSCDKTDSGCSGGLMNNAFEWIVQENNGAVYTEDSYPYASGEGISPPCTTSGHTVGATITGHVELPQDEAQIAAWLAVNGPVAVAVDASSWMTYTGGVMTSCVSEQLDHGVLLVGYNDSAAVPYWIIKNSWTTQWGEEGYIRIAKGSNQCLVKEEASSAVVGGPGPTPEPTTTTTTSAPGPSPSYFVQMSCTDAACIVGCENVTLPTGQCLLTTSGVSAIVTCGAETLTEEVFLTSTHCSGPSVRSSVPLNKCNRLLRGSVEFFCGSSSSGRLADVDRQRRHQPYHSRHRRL
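Z-FR-AMC hydrolysis (2 uM substrate) by cruzain (1.5 nM) monitored kinetically at ex 360/em 450 nm after 15 min room-temperature compound exposure; 0.01% Triton X-100, pH 5.5, 5 mM DTT.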
Cruzain noTriton: cruzain (T. cruzi) inhibition without detergent. P25779. purified cruzain, Z-FR-AMC fluorescence, no detergent. Potency, µM, for the others: max response, negative = inhibition, most hits filed as inhibitors. actives 2.3% (n = 200,000). AID 1476;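 note: plate controls were enzyme without inhibitor for no effect and buffer without enzyme for full effect; nearly all actives have a fitted effect of over 40% in size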
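Purified cruzain at 1.5 nM, pre-incubated 15 min with compound at room temperature in 100 mM sodium acetate pH 5.5, 5 mM DTT, 0.00005% Triton X-100. Reaction started with 2 uM Z-FR-AMC; AMC fluorescence increase over 60 s gives rate.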
* marks the source's active call; other numbers are inactive results; ? = inconclusive; . = no result given; ! = a repeat was not active. An excerpt weighted towards active compounds, which were near 2.6% of everything screened. Calls come from the whole dose curve; as a rule, active = well fitted curve in the direction sought with a large enough effect; inconclusive = small, poorly fitted or top-dose-only effect, or another doubt; inactive = no such curve, though single readings can be large; an effect the other way counts as inactive or inconclusive. Potency is the fitted concentration of half-maximal effect.

SMILES | Cruzain inh Det | Cruzain noTriton
Oc1ccc(N=C/C=C/c2ccc(Br)cc2)cc1-c1nc2ccccc2s1 | -14% | 32µM*
N#Cc1c[nH]n2c(NC3CCCC3)c(-c3ccc(Cl)cc3)nc12 | -8% | ?
COc1cc(NC(=O)N2CCc3c(sc4c3CCCC4)C2c2ccccc2)cc(OC)c1OC (stereo not given) | -3% | ?
COc1cc(-c2cccs2)cc(=O)c2c(C)oc(C)c12 | -5% | 20µM*
CCN(CC)c1ccc(/C=N/N=C(c2ccccc2)c2ccccc2)c(O)c1 | -5% | 25µM*
COc1cccc(-n2c(SCc3cc(=O)oc4cc(O)c(O)cc34)nc3ccccc3c2=O)c1 | -15% | 25µM*
O=C(Nc1ccc(Cl)cc1Cl)c1cccc(N2C(=O)C=CC2=O)c1 | -9% | 1%
CCOC(=O)c1c(-c2ccc(C)cc2)csc1NC(=O)c1cc(-c2ccc(OC)cc2)on1 | 0% | -10%
CCCCc1oc2ccccc2c1C(=O)c1cc(I)c(OCCN(CC)CC)c(I)c1 | 13µM*! | .
Cc1cc(C)c2nc3s/c(=C/c4ccccc4)c(=O)n3c2c1 | 3% | -18%
O=C(COC(=O)/C=C/c1ccc(Cl)cc1)Nc1ccc2c(c1)OCCO2 | -1% | -27%
Cc1ccccc1Nc1nc(=O)c2cc([N+](=O)[O-])ccc2s1 | -1% | -18%
CCc1ccc(S(=O)(=O)c2nnn3c2nc(Nc2cc(OC)cc(OC)c2)c2cc(Cl)ccc23)cc1 | 1% | -4%
Cc1ccc(CNC(=O)C(=O)Nc2c3c(nn2-c2ccc(F)cc2)CSC3)cc1 | -1% | 13µM*
CCNC(=O)CSc1ncnc2sccc12 | -3% | -9%
N#CC1=C2SCN(Cc3ccco3)CN2C(=O)CC1c1c(F)cccc1Cl (stereo not given) | ? | 20µM*
OCCN(CCO)c1ncnc2c1sc1nc(N3CCOCC3)c3c(c12)CCCC3 | -11% | ?
Cc1cccc2cc(CN(Cc3cccs3)C(=S)NCC3CCCO3)c(=O)[nH]c12 (stereo not given) | -8% | 3%
COc1ccc(N=C2C(=Nc3ccc(OC)cc3)N(c3ccc(OC)cc3)C(=S)N2C(=O)c2ccc(OC)cc2)cc1 | -5% | 5µM*
CCCCC(C=O)NC(=O)C(CC(C)C)NC(=O)OCc1ccccc1 (stereo not given) | 0.002µM* | 0.0025µM*
O=C(c1ccc2c(c1)CCN2S(=O)(=O)c1ccc(Cl)cc1)N1CCN(c2ccccc2)CC1 | -1% | ?
Cn1c(/C(C#N)=C/c2ccccc2Br)nc2ccccc21 | 0% | -14%
NCCCc1ccc2oc3ccccc3c2c1 | 0% | -8%
COc1ccc(-c2nn(CCC(=O)O)cc2/C=C2\SC(N)=NC2=O)cc1OC | -4% | 3%
O=C(CCCN1C(=O)/C(=C/c2cccc(Br)c2)SC1=S)Nc1ccccn1 | -4% | 25µM*
SMILES | Cruzain inh Det | Cruzain noTriton
Cn1c(C(=O)N2CCN(C(=O)c3ccco3)CC2)cc2c(=O)n3ccccc3nc21 | 25µM* | ?
CCOc1ccccc1NC(=O)N1CCc2c(sc(C)c2CC)C1c1ccccc1 (stereo not given) | -2% | ?
C[n+]1ccc(C(=O)N/N=C/c2ccco2)cc1 | -6% | -2%
O=C(CNC(=O)c1ccccc1F)OC(C(=O)Nc1cc(C(F)(F)F)ccc1Cl)c1ccccc1 (stereo not given) | 5µM* | 7.9µM*
Cc1ccc(-n2c3nc(=O)n(C)c(=O)c-3cc3ccccc32)c(C)c1 | 8% | -10%
CCOC(=O)CSc1nc2sc(C)c(C)c2c(=O)n1N | -1% | -9%
Cc1cc2cc(C#N)c(NCCNC(=S)NCCCN3CCOCC3)nc2cc1C | 25µM* | ?
CCOc1ccccc1NC(=O)Cn1c(=O)n(CC(=O)NCc2ccccc2Cl)c(=O)c2sccc21 | -1% | 1%
CCOc1ccc(N2CC(=O)N(c3ccc(OCC)cc3)CC2=O)cc1 | 1% | -9%
CCOc1ccc(C2=C(C=C(C#N)C#N)C(c3ccccc3)c3ccccc3O2)cc1 (stereo not given) | -4% | 10µM*
COC(=O)c1sccc1NC(=S)N1CCCCC1 | -1% | -2%
CCN(CC)C(=O)C(C)N(C#N)c1nc(SC)nc(N(C)C)n1 (stereo not given) | 0% | 3%
Cc1ccc2nc(N3CCN(c4cccc(C)c4C)CC3)c3nnnn3c2c1 | -1% | 4µM*!
CCCc1nc(NC(C)=O)c(C#N)c(-c2ccco2)c1CC | -3% | 11%
O=C(O)/C=C\C(=O)Nc1ccc2c(c1)-c1ccccc1C2 | 1% | -7%
CCCCN(C)CC(O)Cn1cc(/C=C/C(=O)c2ccc(OCC)cc2)c2ccccc21 (stereo not given) | -12% | -7%
O=C(COc1ccc(Cl)cc1)N(Cc1ccccc1)c1nc(-c2ccccc2)cs1 | 4% | 10µM*
Oc1ccccc1Nc1nc(-c2ccccc2)c2cc(Cl)ccc2n1 | -1% | 2%
CCCc1nc2ccccc2n1CC(O)COc1ccc(C(=O)OC)cc1 (stereo not given) | -3% | 7%
Cc1cc2nnc(SCc3ccc(F)cc3)n2c2ccccc12 | -7% | ?
COc1ccc(-c2nc3cnc(N4CCN(C)CC4)nc3n(Cc3cccc(OC)c3)c2=O)cc1 | -3% | 4%
